# Compound activity deposited in PubChem by National Center for Advancing Translational Sciences (NCATS).
# Sampled rows, rich in hits. Any-hit rate of the full collection: about 12%.
# Sfp inh = qHTS Assay for Inhibitors of Bacillus subtilis Sfp phosphopantetheinyl transferase (PPTase) | Biochemical Sfp PPTase activity, qHTS | Potency, µM, inactives show largest response in the series, negative = inhibition, usual class: inhibitors | 310,000 tested, 3.5% active | AID 1490, 2009;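 also: the enzyme is Sfp with the accession as filed and its product quenches rhodamine fluorescence; 0% = enzyme reaction without inhibitor and -100% = no enzyme wells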
#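 Fluorescence-quenching assay with 15 nM Sfp, 5 uM rhodamine-CoA and 12.5 uM BHQ-2-labelled ybbR peptide in pH 7.6 Hepes/MgCl2 buffer. Enzyme was pre-incubated with compound for 15 min at room temperature. Rate was taken from the 30-min fluorescence change (525/598 nm).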
# JMJD2A Tudor = qHTS Assay for Inhibitors of JMJD2A-Tudor Domain | Potency, µM (titrated, usually from 114 µM), without a hit: top-dose activity change, negative = inhibition, most hits filed as inhibitors | AlphaScreen JMJD2A-Tudor / H3K4me3 peptide binding | 390,000 tested, 4.4% active; also: % is scaled to controls: 0 for no effect and ±100 for the full control effect; nearly all actives have a fitted effect of over 50% in size
# G9a inh = qHTS Assay for Inhibitors of Histone Lysine Methyltransferase G9a; Histone-lysine N-methyltransferase EHMT2 (Homo sapiens), Q96KQ7; G9a H3K9 monomethylation, AlphaScreen, 2 h; Potency, µM (series often up to 102 µM), inactives show at the top dose activity, negative = inhibition, usual class: inhibitors; 350,000 tested, 8.8% active; also: % is scaled to controls: 0 for no effect and ±100 for the full control effect; nearly all actives have a fitted effect of over 75% in size
#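 Readings reflect AlphaScreen signal from monomethyl-H3K9 antibody detection. HMT at 20 nM; substrate b-H3K9 500 nM; cofactor SAM 20 uM; 2 h RT reaction; compounds tested as titrations in qHTS with 15 min preincubation.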
# HP1b chromo inh = HTS for Inhibitors of HP1-beta Chromodomain Interactions with Methylated Histone Tails; 390,000 tested, 0.56% active; Potency, µM (highest dose often 114 µM), inactives show at the highest dose activity change, negative = inhibition, hits mostly inhibitors; AlphaScreen HP1-beta / biotin-H3K9me3 peptide binding; Chromobox protein homolog 1 (Homo sapiens), P83916; also: nearly all actives have a fitted effect of over 70% in size
#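 AlphaScreen: HP1-beta (50 nM) preformed 30 min with biotin-H3(1-18)K9me3 peptide (50 nM) in PBS pH 7.4, 0.01% Tween-20. Compound added for 30 min at RT, then streptavidin donor/nickel chelate acceptor beads (10 ug/mL) for 30 min.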
# BAZ2B inh = qHTS Assay for Inhibitors of BAZ2B | Bromodomain adjacent to zinc finger domain protein 2B (Homo sapiens), Q9UIF8 | AlphaScreen BAZ2B-H3K14Ac peptide displacement | Potency, µM (titrated, usually from 114 µM), for the others: at the top dose activity change, negative = inhibition, actives largely listed as inhibitors | 360,000 tested, 4.4% active; also: % is scaled to controls: 0 for no effect and ±100 for the full control effect; nearly all actives have a fitted effect of over 60% in size
# Target sequence (Q9UIF8 whole entry, looked up, the tested form may be a part): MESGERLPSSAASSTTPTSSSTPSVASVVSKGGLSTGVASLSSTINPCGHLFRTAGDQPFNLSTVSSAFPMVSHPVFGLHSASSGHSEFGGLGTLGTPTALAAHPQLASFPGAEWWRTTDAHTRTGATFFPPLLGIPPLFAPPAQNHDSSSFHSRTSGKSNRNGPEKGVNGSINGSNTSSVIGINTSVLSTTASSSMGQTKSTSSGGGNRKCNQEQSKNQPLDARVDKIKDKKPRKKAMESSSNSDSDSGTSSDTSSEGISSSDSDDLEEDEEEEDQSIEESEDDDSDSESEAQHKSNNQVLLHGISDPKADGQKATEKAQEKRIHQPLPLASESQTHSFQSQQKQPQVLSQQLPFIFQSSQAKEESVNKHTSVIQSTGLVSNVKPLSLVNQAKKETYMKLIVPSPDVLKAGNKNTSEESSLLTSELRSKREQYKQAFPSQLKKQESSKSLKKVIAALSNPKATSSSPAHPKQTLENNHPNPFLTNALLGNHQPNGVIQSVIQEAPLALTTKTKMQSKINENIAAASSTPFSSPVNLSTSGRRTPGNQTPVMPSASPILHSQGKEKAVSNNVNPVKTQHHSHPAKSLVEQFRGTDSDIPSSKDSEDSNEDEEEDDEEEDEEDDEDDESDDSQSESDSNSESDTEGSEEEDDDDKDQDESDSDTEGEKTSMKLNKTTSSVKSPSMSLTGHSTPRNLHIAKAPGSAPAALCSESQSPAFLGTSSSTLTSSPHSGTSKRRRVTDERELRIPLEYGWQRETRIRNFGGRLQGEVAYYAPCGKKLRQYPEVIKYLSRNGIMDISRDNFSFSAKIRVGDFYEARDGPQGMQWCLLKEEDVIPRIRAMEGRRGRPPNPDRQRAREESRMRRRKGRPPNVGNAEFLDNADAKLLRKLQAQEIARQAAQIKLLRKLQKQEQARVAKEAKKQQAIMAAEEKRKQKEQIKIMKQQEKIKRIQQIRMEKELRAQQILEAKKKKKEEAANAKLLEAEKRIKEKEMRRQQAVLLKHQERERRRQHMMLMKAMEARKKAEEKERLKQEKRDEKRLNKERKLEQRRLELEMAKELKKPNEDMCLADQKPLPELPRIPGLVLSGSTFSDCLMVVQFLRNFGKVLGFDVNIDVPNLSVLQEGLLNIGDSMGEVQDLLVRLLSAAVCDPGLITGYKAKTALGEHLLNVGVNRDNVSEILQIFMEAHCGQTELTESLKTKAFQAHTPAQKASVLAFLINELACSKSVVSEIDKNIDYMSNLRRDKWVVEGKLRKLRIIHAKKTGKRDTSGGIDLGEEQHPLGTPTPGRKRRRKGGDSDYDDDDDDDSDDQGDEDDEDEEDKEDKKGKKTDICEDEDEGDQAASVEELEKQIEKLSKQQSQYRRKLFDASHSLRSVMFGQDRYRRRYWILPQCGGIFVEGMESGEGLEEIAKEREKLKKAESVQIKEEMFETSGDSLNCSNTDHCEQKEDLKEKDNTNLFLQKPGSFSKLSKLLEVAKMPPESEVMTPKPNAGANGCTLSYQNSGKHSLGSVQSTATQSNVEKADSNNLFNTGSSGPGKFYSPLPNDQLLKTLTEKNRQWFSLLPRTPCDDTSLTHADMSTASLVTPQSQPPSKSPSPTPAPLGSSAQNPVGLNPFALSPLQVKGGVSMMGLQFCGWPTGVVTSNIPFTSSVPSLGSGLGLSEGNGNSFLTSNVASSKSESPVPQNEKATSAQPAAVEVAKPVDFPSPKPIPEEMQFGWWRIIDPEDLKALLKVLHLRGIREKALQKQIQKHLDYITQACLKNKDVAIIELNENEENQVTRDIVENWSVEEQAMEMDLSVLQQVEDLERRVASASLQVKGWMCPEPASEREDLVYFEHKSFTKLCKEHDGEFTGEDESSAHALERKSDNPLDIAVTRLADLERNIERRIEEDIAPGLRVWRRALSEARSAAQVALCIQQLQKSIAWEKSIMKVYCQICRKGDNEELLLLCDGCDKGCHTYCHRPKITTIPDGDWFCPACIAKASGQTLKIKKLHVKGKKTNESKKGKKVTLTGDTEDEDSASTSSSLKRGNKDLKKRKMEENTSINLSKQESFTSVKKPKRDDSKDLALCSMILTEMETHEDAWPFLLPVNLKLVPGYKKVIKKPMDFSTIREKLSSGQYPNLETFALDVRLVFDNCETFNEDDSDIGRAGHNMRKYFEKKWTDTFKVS
#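 AlphaScreen luminescence quantifies BAZ2B engagement of H3K14Ac peptide; the protein and biotinylated peptide are both at 50 nM final, buffer PBS pH 7.4 with 0.01% Tween-20, all steps at room temperature.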
# PLK1 PBD block = qHTS for Inhibitors of PLK1-PDB (polo-like kinase 1 - polo-box domain): Primary Screen. Serine/threonine-protein kinase PLK1 (Homo sapiens), P53350. Plk1 PBD binding of FITC phosphopeptide, fluorescence polarization. Potency, µM, for inactives: max response, negative = inhibition, actives largely listed as inhibitors. 360,000 tested, 2.8% active; also: series mostly up to about 57 µM; % is scaled to controls: 0 for no effect and ±100 for the full control effect; nearly all actives have a fitted effect of over 65% in size
# Active calls of the source: *; u = inconclusive; x = not tested or not shown; ! = repeats disagree; [ ] = dose if it differs, or a comment. Calls follow the shape of the dose curve; as a rule, active = well fitted curve in the direction sought with a large enough effect; inconclusive = small, poorly fitted or top-dose-only effect, or another doubt; inactive = no such curve, though single readings can be large; an effect the other way counts as inactive or inconclusive. Potency is read from the fitted curve at half-maximal effect.
SMILES,Sfp inh,JMJD2A Tudor,G9a inh,HP1b chromo inh,BAZ2B inh,PLK1 PBD block
Cc1c(NC(=O)CN(c2ccc(F)cc2)S(=O)(=O)c2ccccc2)c(=O)n(-c2ccccc2)n1C,-25%,-8%,45µM*,24%,u,-5%
O=C(O)c1cc(O)c2c(c1)C(=O)c1cccc(O)c1C2=O,56µM*!,56µM*,40µM*,u,50µM*,u
CCN(CC)C(=O)CSc1nc2ccccc2c(=O)n1-c1cccc(OC)c1,11%,0%,8%[59 µM],32%,1%,-4%
CC(Oc1ccc(Cl)cc1)C(=O)N1CCN(C(=O)c2ccco2)CC1 (stereo not given),x,-7%,18%[12.7 µM],13%,12%,-10%
COc1ccc(OC)c(NC(=O)CSc2nnc(CNC(=O)c3cc(OC)c(OC)c(OC)c3)o2)c1,-3%,u,18%[0.501 µM],52%,-10%,-16%
Cc1ccc(-n2c(CSc3nc(C)cc(C)n3)n[nH]c2=S)cc1,2%,25µM*,4µM*,25%,-1%,1%
CN1CCN(CC(O)c2ccccc2)CC1 (stereo not given),-1%,x,27%,x,-4%,x
COc1ccc(CNCCC(c2ccccc2)c2ccc3c(c2)OCO3)cc1 (stereo not given),35µM*,-31%,20µM*,16%,u,3%
COc1ccc(-c2cc3c(nn2)-c2ccccc2C3=O)cc1,11%,22µM*,-5%,-8%,-14%,24µM*
CCOC(=O)C1CCN(S(=O)(=O)c2cc3c(cc2C)NC(=O)CO3)CC1,14%,-6%,x,36%,24%,-9%
Cc1ccc(NC(=O)CSc2nccn2Cc2ccco2)c(C)c1,-7%,-2%,x,16%,-38%,1%
CC1(C)c2ccccc2N2CC(=O)NC21/C=C/c1ccco1 (stereo not given),3.2µM*,-26%,32µM*,-14%,u,-12%
COc1ccc(/C=C/C(=O)N2CCN(S(=O)(=O)c3ccccc3Br)CC2)cc1OC,x,-9%,x,42%,x,5%
O=C(Cc1cccs1)NC(Cc1c[nH]c2ccccc12)C(=O)O (stereo not given),6%,22µM*,56µM*,2%,-18%,1%
CCOC(=O)c1cc(-c2ccc(N3CCOCC3)cc2)nn1-c1ccccc1C(=O)O,0%,3.2µM*,x,u,13µM*,19µM*
CCCN(C(=O)c1cccc(-n2cccc2)c1)c1c(N)n(Cc2ccccc2)c(=O)[nH]c1=O,x,16µM*,45µM*,45µM*,50µM*,u
CS(=O)(=O)c1ccc(S(=O)CC(=O)Oc2ccc(Cl)cc2)c([N+](=O)[O-])c1 (stereo not given),u,-5%,6.3µM*,9%,-2%,3µM*
O=C(O)COc1ccccc1C=NNc1ccc([N+](=O)[O-])cc1S(=O)(=O)Nc1ccc(Cl)cc1,x,-33%,x,-6%,x,24µM*
CC[N+](CC)(CC)CCOc1ccc(/C=C/c2ccccc2)cc1,-15%,u,9%[59 µM],13%,56µM*,0%
CCOC(=O)c1ccccc1NC(=O)NCc1cccn1Cc1ccc(F)cc1,x,0%,16%[59 µM],50%,-19%,x
Cc1ccn2c(NCc3ccco3)c(-c3ccccc3)nc2c1,x,u,x,22%,x,x
COc1ccc(C/C(C)=N/NC(=S)Nc2ccc(Cl)cc2)cc1,u,-18%,7.1µM*,11%,-34%,-15%
CCCCn1c(N)c(N(CCOC)C(=O)c2ccc(-c3ccc(Cl)cc3)o2)c(=O)[nH]c1=O,x,-14%,11µM*,6%,u,u
CCOc1ccccc1NC(=O)c1c(C)cc(C)nc1SCC(=O)c1cccc(OC)c1,x,-17%,-1%[59 µM],11%,0%,x
Cc1ccc(CNc2ncnc3ccc(-c4ccc5c(c4)OCO5)cc23)o1,x,45µM*,x,x,x,x
SMILES,Sfp inh,JMJD2A Tudor,G9a inh,HP1b chromo inh,BAZ2B inh,PLK1 PBD block
CCCCNc1cc(NC2CCCCC2)c2c3c(onc13)-c1ccccc1C2=O,x,10µM*,2µM*,u,1.8µM*,x
O=C(Nc1ccc(F)cc1)C1CCN(C(=O)c2ccc(F)cc2)CC1,x,-14%,-4%[2.33 µM],39%,8%,-8%
CC(=O)c1ccc(NC(=O)Cn2c(-n3nc(C)cc3C)nc(C)cc2=O)cc1,x,u,u,49%,-14%,x
COc1ccc(OC)c(C2=Nn3c(nnc3-c3ccccc3O)SC2)c1,-23%,-12%,x,x,x,x
N#C/C(=C\c1cccs1)C(=O)NCc1cccnc1,11%,-2%,16%,44%,-3%,-7%
O=C(CSc1ncc2c(n1)-c1ccc(Cl)cc1N(Cc1ccccc1)S2(=O)=O)Nc1ccccc1C(F)(F)F,x,-10%,-12%[59 µM],13%,-10%,x
CCOc1ccc(NC(=O)CN2CCN(CC(=O)Nc3ccc(C(N)=O)cc3)CC2)cc1,5%,5%,50µM*,32%,2%,17%
O=S(=O)(c1ccc2c(c1)OCCO2)N1CCN(S(=O)(=O)c2ccccc2F)CC1,x,-18%,x,x,x,x
CC(C)(C)OC(=O)N1CCN(C(=O)c2[nH]cnc2C(=O)NCC(=O)OCc2ccccc2)CC1,19%,-19%,71µM*,27%,-1%,-2%
Cc1ccccc1C(=O)Nc1sc2c(c1C(=O)N1CCC(C)CC1)CCC(C)C2 (stereo not given),x,-13%,u,25%,-2%,x
COc1ccc(/C=C2\SC(=O)N(CCNC(=O)CCS(=O)(=O)c3ccc(C)cc3)C2=O)cc1,1%,u,u,u,-7%,30µM*
O=C(CSc1nnc(COc2ccc(Cl)cc2)o1)N1CCN(c2ccccc2)CC1,14%,u,u,2%,0%,30µM*
COc1cccc(NC2c3ccccc3C(=O)N2Cc2ccco2)c1 (stereo not given),u,u,50µM*,9%,-36%,-11%
CCn1c(C)[n+](CCOC(C)=O)c2cc(Cl)c(Cl)cc21,-21%,-8%,x,10%,u,-1%
CCOC(=O)Cn1c(=O)oc2ccc(C)cc21,15%,-2%,14%,59%,14%,-6%
